“And” between values parts separate entries of the source, which are not always exact repeats. Equal entries are not always repeated. Records with an inconclusive call do not appear. The source made the active and inactive calls. Unless noted, calls come from the whole dose curve; as a rule, active = well fitted curve in the direction sought with a large enough effect; inconclusive = small, poorly fitted or top-dose-only effect, or another doubt; inactive = no such curve, though single readings can be large; an effect the other way counts as inactive or inconclusive.

The record followed here is PubChem BioAssay (NCATS).

A short description of assay [1]: Cellular Toxicity (caspase-3) Jurkat (AID 655).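 Note: cells exposed to compound for 16 h at 37 °C before reading.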 Particulars: Jurkat caspase-3 activation, luminescence; caspase-3 activation: at 92.2 µM (top of the series), DMSO = 0%, tamoxifen = 100%. The method in brief: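 Jurkat cells (5000/well) in complete medium exposed 16 h at 37 C; caspase-3/7 activity read by Caspase-Glo luminescence after 20 min at room temperature. Normalized to DMSO and 100 uM tamoxifen; AC50 from Hill fits.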

Assay [2] in a line: Cellular Toxicity (caspase-3) HUV-EC-C (AID 656). The method in brief:
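HUV-EC-C cells (1000/well) in complete medium, compound-treated 16 h at 37 °C; caspase-3/7 activity read by Caspase-Glo 3/7 luminescence. Normalized to DMSO (basal) and 100 uM tamoxifen (100%); AC50 from Hill-equation concentration-response fits.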

Assay [3] is described as follows: Cellular Toxicity (caspase-3) SHSY5Y (AID 657). The procedure, abridged: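 SH-SY5Y human neuroblastoma cells, 1500/well, exposed to compound for 16 hours at 37 °C in complete medium. Caspase-3/7 activity read by Caspase-Glo luminescence after 1 hr at room temperature, normalized to DMSO and 10 uM staurosporine; AC50 from Hill fit.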
Assay [4] in a line: Cellular Toxicity (caspase-3) BJ (AID 658).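 Note: 0% = DMSO basal and 100% = 10 µM staurosporine.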 The method in brief: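 BJ human foreskin fibroblasts, 1000 cells/well, treated 16 hours at 37 °C in complete medium; caspase 3/7 activity by Caspase-Glo luminescence after 1 hr at room temperature. Normalized to DMSO and 10 uM staurosporine; AC50 from Hill fits.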
Assay [5] is described as follows: Cellular Toxicity (caspase-3) N2a (AID 665).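 Note: compound exposure lasted 16 h at 37 °C before readout.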 The procedure, abridged:
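Mouse N2a neuroblastoma cells (1500/well) were treated with compounds for 16 h at 37 °C, then caspase-3/7 activity was read by Caspase-Glo luminescence after 1 h at room temperature. Data were normalized to DMSO and 10 uM staurosporine; AC50 from Hill fits.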

Assay [6] is described as follows: Cellular Toxicity (caspase-3) NIH 3T3 (AID 666).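 Note: caspase signal read after 16 h compound exposure; 0% = DMSO basal and 100% = 100 µM tamoxifen stimulation.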 The procedure, abridged:
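Mouse NIH 3T3 fibroblasts (1000 cells/well) were treated with compound for 16 hr at 37°C in complete medium; caspase-3/7 activity was read by Caspase-Glo luminescence. Normalized to DMSO and 100 uM tamoxifen; AC50 from Hill fits.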

Assay [7] is described as follows: Cellular Toxicity (caspase-3) Renal Proximal Tubule (AID 667).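 Note: cells exposed to compound for 16 hours at 37 °C before detection; 0% = DMSO basal and 100% = 10 µM staurosporine.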 The procedure, abridged:
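Freshly isolated primary rat kidney proximal tubule cells, 1000/well, treated 16 hr at 37 °C, then Caspase-Glo 3/7 luminescence after 1 hr. Normalized to DMSO and 10 uM staurosporine; AC50 from Hill fit.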

A short description of assay [8]: MultiTox-Fluor Cytotoxicity Assay - LYMP1-001 - Dead Cells (AID 946).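 Note: 0% = DMSO and 100% = tetraoctylammonium bromide.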 The procedure, abridged: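 In this qHTS, 15 uM tetraoctylammonium bromide defined 100% and DMSO defined basal activity. Lymphoblastoid cells (LYMP1-001, 2500 per well) received compound for 16 hr at 37 C before a fluorogenic dead-cell substrate readout at 485/520 nm.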
A short description of assay [9]: Cell Viability - LYMP1-002 - Assay at 16 hr (AID 948).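 Note: 0% = DMSO alone and full effect = 92 µM tetraoctylammonium bromide.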 The procedure, abridged: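 LYMP1-002 human lymphoblastoid cells, 2500/well, were treated with compounds for 16 hr at 37 C in complete medium. Viability was read as intracellular ATP by CellTiter-Glo luminescence, and AC50 was derived from a Hill fit to concentration-response data.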
Assay [10] is described as follows: MultiTox-Fluor Cytotoxicity Assay - LYMP1-002 - Live Cells (AID 955). Note: % is set by controls: 0 for no effect and ±100 for the full control effect. The method in brief: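 Human lymphoblastoid LYMP1-002 cells, 2500/well in complete medium, rested 5 hr at 37 C, then exposed to compounds for 16 hr at 37 C. Live-cell protease cleavage of GF-AFC read by fluorescence (Ex/Em 405/510) after 60 min at room temperature; AC50 from Hill fits.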
Assay [11] can be described thus: MultiTox-Fluor Cytotoxicity Assay - LYMP1-002 - Dead Cells (AID 960). Note: nearly all actives have a fitted effect of over 60% in size. Note: potency is the fitted concentration of half-maximal effect. The method in brief: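 Human lymphoblastoid cells (LYMP1-002), 2500/well in complete medium, were exposed to compounds for 16 hr at 37 C. Dead-cell protease activity was read as bis-AAF-R110 fluorescence (Ex/Em 485/520), normalized to DMSO and 15 uM tetraoctylammonium bromide; AC50 from Hill fits.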

Assay [12] in a line: MultiTox-Fluor Cytotoxicity Assay - LYMP1-003 - Dead Cells (AID 961).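 Note: 0% = DMSO and 100% = tetraoctylammonium bromide; nearly all actives have a fitted effect of over 70% in size.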 The method in brief: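 Acute toxicity is scored as increased dead-cell protease activity in human lymphoblastoid LYMP1-003 cells after 16 h compound exposure in complete culture medium. Activity is normalized to DMSO basal and 15 uM tetraoctylammonium bromide as full response.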
Assay [13] is described as follows: qHTS assay for small molecule agonists of the antioxidant response element (ARE) signaling pathway (AID 651741; active = well fitted activation curve with a large enough effect in the signal ratio; the % refers to the signal ratio; note: potency is the fitted concentration of half-maximal effect; for activation: % of control where 0% means no effect). The procedure, abridged: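 HepG2 ARE-bla cells plated at 2,000 cells/well and incubated 5 h at 37 C/5% CO2 received 23 nL compound in DMSO. After 16 h at 37 C, LiveBLAzer B/G FRET substrate was applied for 2 h at room temperature and fluorescence read.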

Assay [14] concerns the target Peroxisome proliferator-activated receptor alpha (Homo sapiens) (UniProt Q07869). Put plainly: qHTS assay for small molecule agonists of the peroxisome proliferator-activated receptor alpha (PPARalpha) signaling pathway (AID 651778). Note: % of control where 0% means no effect. Particulars: PathHunter PPARalpha complementation, chemiluminescence, 6 h; stronger effect = higher value. The method in brief:
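Enzyme-fragment complementation assay in which ligand-bound PPARalpha translocates and forms an active enzyme that generates chemiluminescence. Cells were plated overnight, exposed to compound for 6 hr at 37 C, and then given detection reagent for 60 min at room temperature.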

Assay [15] deals with Nuclear receptor ROR-gamma (Homo sapiens) (UniProt P51449). Put plainly: qHTS assay for small molecule antagonists of the retinoid-related orphan receptor gamma (ROR-gamma) signaling pathway (AID 651802). Note: % is set by controls: 0 for no effect and ±100 for the full control effect; nearly all actives have a fitted effect of over 60% in size. The procedure, abridged:
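CHO cells carrying TET-inducible ROR-gamma and an ROR response element–luciferase reporter were exposed to compound, then induced with doxycycline. After 16hr at 37C, luminescence was read; lower signal indicates antagonism.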
Background: Quantitative high-throughput screening tests each substance at several concentrations.

Assay [16] can be described thus: qHTS assay for small molecule agonists of the antioxidant response element (ARE) signaling pathway measured by Nrf2-dependant transcriptional activity - cell viability counter screen (AID 720653; active = well fitted curve in the direction sought with a large enough effect in the repeat runs; an effect the other way counts as inactive or inconclusive; note: % is set by controls: 0 for no effect and ±100 for the full control effect). The following applies: ARE-bla HepG2 viability, CellTiter-Glo ATP luminescence, 16 h; stronger effect = lower value. The procedure, abridged: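 ARE-bla HepG2 cells treated with compounds for 16 h at 37C; this counter screen measures viability as intracellular ATP by CellTiter-Glo luminescence after 30 min at room temperature.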

Assay [17] in a line: qHTS assay for cell viability of HEK293 cells (AID 743288). Note: % is set by controls: 0 for no effect and ±100 for the full control effect; nearly all actives have a fitted effect of over 50% in size. Particulars: ATP luminescence (CellTiter-Glo), 18 h, stronger effect = lower value. The method in brief: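 Parental HEK293 cells, 2,000 per well, preincubated at least 5 h at 37 C, then exposed to compounds in DMSO for 18 h at 37 C. Viability by CellTiter-Glo ATP luminescence after 30 min at room temperature.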
Assay [18] can be described thus: qHTS assay for cell viability of the p53RE-bla HCT-116 cell line (AID 743292). Note: % is set by controls: 0 for no effect and ±100 for the full control effect; nearly all actives have a fitted effect of over 55% in size. The method in brief: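 HCT-116 p53RE-bla cells seeded 4,000/well; 5 h at 37 C; compound (DMSO) added; 16 h at 37 C; CellTiter-Glo added, 30 min RT; luminescence read.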
The target of assay [19] is Nuclear receptor subfamily 1 group I member 2 (Rattus norvegicus) (UniProt Q9R1A7). Description: qHTS assay for small molecule activators of the rat pregnane X receptor (rPXR) signaling pathway (AID 651751; call rule not given here; note: 0% is about no effect). The following applies: rPXR reporter cells, luciferase (One-Glo), 24 h.
Chain of Nuclear receptor subfamily 1 group I member 2 (Rattus norvegicus) (Q9R1A7 whole entry, looked up): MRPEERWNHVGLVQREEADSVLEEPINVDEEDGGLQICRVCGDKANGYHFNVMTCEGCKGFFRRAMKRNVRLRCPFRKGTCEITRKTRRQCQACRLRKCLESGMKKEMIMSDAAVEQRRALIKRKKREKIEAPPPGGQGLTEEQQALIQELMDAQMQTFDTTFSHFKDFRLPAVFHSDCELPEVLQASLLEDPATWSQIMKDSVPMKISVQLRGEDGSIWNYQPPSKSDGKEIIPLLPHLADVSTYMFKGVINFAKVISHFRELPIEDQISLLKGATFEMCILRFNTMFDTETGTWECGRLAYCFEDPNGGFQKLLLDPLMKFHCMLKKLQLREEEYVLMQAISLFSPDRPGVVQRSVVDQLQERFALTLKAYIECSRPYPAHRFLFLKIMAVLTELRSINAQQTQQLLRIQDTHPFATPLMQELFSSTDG
Assay [20] can be described thus: qHTS assay for small molecule activators of the human pregnane X receptor (PXR) signaling pathway (AID 720659; call rule not given here; note: 0% is about no effect).

Chain of Peroxisome proliferator-activated receptor alpha (Homo sapiens) (Q07869 whole entry, looked up, the tested form may be a part): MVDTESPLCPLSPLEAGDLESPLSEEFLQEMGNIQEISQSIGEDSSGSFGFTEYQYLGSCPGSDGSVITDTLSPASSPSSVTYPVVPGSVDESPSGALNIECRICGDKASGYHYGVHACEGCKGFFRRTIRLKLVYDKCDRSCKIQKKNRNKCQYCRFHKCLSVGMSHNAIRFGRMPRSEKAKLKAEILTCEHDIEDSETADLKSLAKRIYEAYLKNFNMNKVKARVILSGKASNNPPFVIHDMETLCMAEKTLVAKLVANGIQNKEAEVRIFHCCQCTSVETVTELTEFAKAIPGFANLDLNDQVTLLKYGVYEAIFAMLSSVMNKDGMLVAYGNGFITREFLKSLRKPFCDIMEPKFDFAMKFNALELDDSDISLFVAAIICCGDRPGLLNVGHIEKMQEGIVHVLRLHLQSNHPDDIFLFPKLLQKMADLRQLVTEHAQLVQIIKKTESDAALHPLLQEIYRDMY
Chain of Nuclear receptor ROR-gamma (Homo sapiens) (P51449 whole entry, looked up): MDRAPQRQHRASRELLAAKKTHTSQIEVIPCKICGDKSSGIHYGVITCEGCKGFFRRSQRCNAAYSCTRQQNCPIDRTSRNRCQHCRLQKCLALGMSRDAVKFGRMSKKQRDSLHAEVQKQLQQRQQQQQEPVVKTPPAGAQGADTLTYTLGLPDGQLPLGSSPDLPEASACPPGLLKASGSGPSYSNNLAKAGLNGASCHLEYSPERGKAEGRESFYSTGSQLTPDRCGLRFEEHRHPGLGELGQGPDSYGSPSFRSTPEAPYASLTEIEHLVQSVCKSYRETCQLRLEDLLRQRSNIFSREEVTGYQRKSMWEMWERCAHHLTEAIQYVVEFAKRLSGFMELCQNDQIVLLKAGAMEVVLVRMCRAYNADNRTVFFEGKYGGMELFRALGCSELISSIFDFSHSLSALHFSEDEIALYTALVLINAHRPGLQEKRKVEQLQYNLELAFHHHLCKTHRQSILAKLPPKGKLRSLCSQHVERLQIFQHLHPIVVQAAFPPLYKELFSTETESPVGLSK

For `ClC(Cl)c1ccccc1`, the caspase-3 activation in assay [1] is 2.34% (inactive). For the same compound, the compound was classed as inactive in assay [2], in assay [3], in assay [4], in assay [5], in assay [7] and in assay [8]. The result in [9], in assay [10] and in assay [20] was inactive. The Potency entry in [6], in [11], in assay [12], in assay [13], in assay [15] and in [18] was “inactive” throughout. Moreover, the max response is -0.698% (inactive) in assay [14], -0.372% (inactive) in [16], -9.22% (inactive) in assay [17] and 3.54% (inactive) in [19].

Regarding `C=CCOCC1CO1` (stereo not given), the caspase-3 activation in [1] was -0.0286% (inactive). Moreover, the call in assay [2], in [3], in assay [4], in assay [5], in [7] and in assay [8] was inactive. In addition, the compound was classed as inactive in [9], in assay [10] and in assay [20]. In addition, the Potency entry in [6], in assay [11], in [12], in assay [13], in assay [15] and in assay [18] was “inactive” in each case. For the same compound, the max response in assay [14] is 11.4% (inactive); in assay [16], 2.37% (inactive); in assay [17], -5.74% (inactive); in assay [19] it was -1.61% (inactive).

`O=[N+]([O-])c1cc(Cl)c(Cl)cc1Cl`: in assay [1], the caspase-3 activation was 2.39% (inactive). Further, the compound was classed as inactive in assay [2], in assay [3], in assay [4], in [5], in assay [7] and in assay [8]. Also, the call in assay [9], in assay [10] and in assay [20] was inactive. In addition, the Potency entry in assay [6], in [11], in assay [12], in [15] and in assay [18] was “inactive” each time. In addition, the Potency in assay [13] was 26.6 µM (active). Further, the max response in [14] is -8.71% (inactive); in assay [16], -7.17% (inactive); in [17] it was -3.86% (inactive); in assay [19] it was -0.165% (inactive).

Regarding `NC1CCC(CC2CCC(N)CC2)CC1` (stereo not given), the caspase-3 activation in assay [1] is 0.418% (inactive). For the same compound, the compound was called inactive in assay [2], in assay [3], in assay [4], in assay [5], in assay [7] and in [8]. Further, the call in assay [9], in assay [10] and in assay [20] was inactive. The Potency result in [6], in assay [12], in assay [13], in assay [15] and in [18] was “inactive” throughout. The Potency in assay [11] is 3.98 µM (active). In addition, the max response in assay [14] was -7.49% (inactive) and -0.343% (inactive); in assay [16] it was -9.14% (inactive) and 3.44% (inactive); in assay [17], 7.87% (inactive) and 2.31% (inactive); in [19] it was 5.41% (inactive) and 4.82% (inactive).

As for `O=C(O)CCl`, the caspase-3 activation in assay [1] was -0.292% (inactive). Also, the compound was called inactive in assay [2], in assay [3], in [4], in assay [5], in assay [7] and in assay [8]. Also, the result in assay [9], in assay [10] and in assay [20] was inactive. The Potency result in assay [6], in assay [11], in [12], in [15] and in [18] was “inactive” throughout. Further, in assay [13], the Potency is 42.2 µM (active). The max response in assay [14] was -6.37% (inactive); in [16], 1.47% (inactive); in assay [17] it was -4.45% (inactive); in [19] it was 9.97% (inactive).

For `Cc1ccc(N=C=O)cc1N=C=O`, the caspase-3 activation in assay [1] is 0.0584% (inactive). Also, the compound was classed as inactive in assay [2], in [3], in assay [4], in assay [5], in assay [7] and in assay [8]. Moreover, the result in [9], in assay [10] and in assay [20] was inactive. Further, the Potency entry in assay [6], in assay [11], in assay [12], in assay [13], in assay [15] and in assay [18] was “inactive” throughout. The max response is -6.43% (inactive) and 0.39% (inactive) in assay [14]; -4.8% (inactive) and -0.784% (inactive) in assay [16]; -9.26% (inactive) and -8.71% (inactive) in [17]; 5.64% (inactive) and 2.33% (inactive) in assay [19].
